The source of these data is the supplement of paper PMC8183993.

Where “and” joins values, the source holds several entries; their conditions need not be identical. Equal entries are not always repeated. Structures can show the parent of a compound that is named as a salt. ± gives the standard deviation of the averaged measurements. In all, about 3,200 compounds were measured (“nuclei count (viability) relative to DMSO”: median about 99, lowest 2% from about 16 on). The entries come from a sample that favours the lowest values as a whole.

The experiment has as its system U2OS. Briefly: nuclei count (viability) relative to DMSO (% of DMSO); higher = more viable cells. The note with it: 10 µM; 24 h. The method, then:
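Primary image-based screen in U2OS cells: compounds at 10 uM for 24 h, then a 1 h o-propargyl-puromycin (OPP) pulse, click labelling, and high-throughput microscopy. Mean cytoplasmic OPP intensity and nuclei count were normalised to DMSO wells within each plate (DMSO = 100) and averaged over triplicate plates.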
`C/C=C1\NC(=O)[C@H]2CSSCC/C=C/[C@H](CC(=O)N[C@H](C(C)C)C(=O)N2)OC(=O)[C@H](C(C)C)NC1=O` [Romidepsin (FK228 ,depsipeptide)] registered a nuclei count of 8.81.

Regarding `CC#CCOC(=O)C1=CCCN(C)C1` [Arecaidine but-2-ynyl ester tosylate], the nuclei count was found to be 101.

`CNC(=O)c1cc(Oc2ccc(NC(=O)Nc3cc(C(C)(C)C)nn3-c3ccc4ncccc4c3)c(F)c2)ccn1` [DCC-2036 (Rebastinib)] showed a nuclei count of 70.1.

Turning to `C=CC(=O)c1ccc2ccccc2c1`, the nuclei count amounted to 105.

`O=C(/C=C/c1ccc2ccccc2n1)c1ccncc1` gave a nuclei count of 11.3.

`NC(=O)c1ccncc1` [Isonicotinamide] gave a nuclei count of 99.6.

Regarding `COC(=O)C1=C(C)NC(C)=C(C(=O)OCCSc2ccccc2)C1C` (stereo not drawn), the nuclei count is 97.8.

Regarding `CCS(=O)(=O)N1CCC[C@@H]2CN3CCc4cc(OC)ccc4[C@@H]3C[C@@H]21`, the nuclei count is 101.

The molecule `CC1=CC(=O)c2ccccc2C1=O` [Menadione] registered a nuclei count of 54.1.

The molecule `O=C1c2ccccc2C(=O)c2c1ccc(O)c2O` [Alizarin] had a nuclei count of 89.7.

As to `CC[C@H](C)[C@H](N)C1=N[C@H](C(=O)N[C@@H](CC(C)C)C(=O)N[C@H](CCC(=O)[O-])C(=O)N[C@H](C(=O)N[C@H]2CCCCNC(=O)[C@H](CC(N)=O)NC(=O)[C@@H](CC(=O)[O-])NC(=O)[C@H](Cc3cnc[nH]3)NC(=O)[C@@H](Cc3ccccc3)NC(=O)[C@H]([C@@H](C)CC)NC(=O)[C@@H](CCCN)NC2=O)[C@@H](C)CC)CS1.[Zn+2]` [Bacitracin zinc], the nuclei count turned out to be 109.

Take `CC(C)NCC(O)COc1ccc(COCCOC(C)C)cc1` (racemic) [(±)-Bisoprolol hemifumarate]: the nuclei count stood at 102.

As to `C[C@H](NC(=O)/C(C#N)=C/c1ccc(O)c(O)c1)c1ccccc1` [Tyrphostin B44, (+) enantiomer], the nuclei count turned out to be 93.4.

`N#C/C(=C\c1ccc(O)c(O)c1)C(=O)Nc1ccccc1` came in with a nuclei count of 83.4.

Turning to `N#C/C(=C\c1ccc(O)c(O)c1)C(=O)NCc1ccccc1`, the nuclei count is 102 and 98.5.

`CCC[C@H](NC(=O)/C(C#N)=C/c1cccc(Br)n1)c1ccccc1` returned a nuclei count of 5.45.

The molecule `C[C@H](NC(=O)/C(C#N)=C/c1cccc(Br)n1)c1ccccc1` registered a nuclei count of 7.49 ± 1.2.

For the molecule `CC(C)c1cccc(=O)c(O)c1` [Hinokitiol], the nuclei count was 87.3.

Take `CCC(C)[C@H](NS(=O)(=O)c1cccc2ccccc12)C(=O)N[C@H](C=O)Cc1c[nH]c2ccccc12` (stereo partly drawn): the nuclei count worked out at 90.3.

`CNC(=O)CN(CCN(CCN(CC(=O)O)CC(=O)NC)CC(=O)O)CC(=O)O.O.[Gd]` [Gadodiamide (Omniscan)] yielded a nuclei count of 101.

`Cc1ccccc1C(=O)Nc1ccc(C(=O)N2CCCC(N(C)C)c3ccccc32)cc1` (stereo not drawn) [Mozavaptan] returned a nuclei count of 41.2.

In the case of `N[C@@H](CS(=O)O)C(=O)O` [L-Cysteinesulfinic acid], the nuclei count turned out to be 102.

Molecule `CC1=NN(c2ccc(C)c(C)c2)C(=O)/C1=N\Nc1cccc(-c2cccc(C(=O)O)c2)c1O` came in with a nuclei count of 98.3.

For the molecule `C=CC(=O)Nc1cccc(Oc2nc(Nc3ccc(N4CCN(C)CC4)cc3OC)ncc2Cl)c1`, the nuclei count is 107.

Turning to `CCC(=O)Nc1cccc(Oc2nc(Nc3ccc(N4CCN(C)CC4)cc3OC)ncc2Cl)c1`, the nuclei count amounted to 94.6.

The molecule `C=CC(=O)Nc1cccc(Nc2nc(Nc3ccc(Oc4ccnc(C(=O)NC)c4)cc3)ncc2F)c1` registered a nuclei count of 63.4.

`C=CC(=O)Nc1ccc2ncnc(Nc3cccc(Br)c3)c2c1` had a nuclei count of 79.2 ± 4.8.

As to `C=CC(=O)Nc1cccc(Oc2nc(Nc3ccc(N4CCN(C)CC4)cc3)ncc2Cl)c1`, the nuclei count came to 6.24.

Molecule `C=CC(=O)Nc1cccc(Sc2nc(Nc3ccc(N4CCN(C)CC4)cc3)ncc2Cl)c1` yielded a nuclei count of 13.6.

Regarding `NC1CCN(c2cccc(Cl)n2)CC1`, the nuclei count is 103.

As for `COC(=O)C1=C(C)NC(C)=C(C(=O)NCCCN2CCC(c3ccccc3)(c3ccccc3)CC2)C1c1ccc([N+](=O)[O-])cc1` (stereo not drawn), the nuclei count was found to be 55.1.

Take `O=C(O)CCc1ccc(NCc2cccc(Oc3ccccc3)c2)cc1`: the nuclei count stood at 90.2.

The molecule `COC(C)(C)CCCC(C)C/C=C/C(C)=C/C(=O)O` (stereo not drawn) [Methoprene acid] showed a nuclei count of 105.

For the molecule `COc1ccc(CN2C(=O)C(=O)c3cc(OC(F)(F)F)ccc32)cc1`, the nuclei count stood at 17.3.

For the molecule `O=[N+]([O-])c1ccc2c(c1)S(=O)(=O)C=C2` [Stattic], the nuclei count came to 14.1.

Take `CS(=O)(=O)Nc1ccc([N+](=O)[O-])cc1Oc1ccccc1` [Nimesulide]: the nuclei count was found to be 103 ± 6.9.

On to `O=C1Nc2ccc([N+](=O)[O-])cc2C1=O` [5-Nitroisatin], for which the nuclei count was 99.

In turn, `CCCC[P+](CCCC)(CCCC)Cc1ccc(NC(=O)C(Cc2ccc3ccccc3c2)NC(=NC2CCCCC2)NC2CCCCC2)cc1` (stereo not drawn) returned a nuclei count of 94.1.

In turn, `CC(C)C[C@H](NC(=O)[C@H](Cc1ccccc1)NC(=O)c1cnccn1)B(O)O` [Bortezomib (Velcade)] registered a nuclei count of 7.65.

In the case of `CC(C)C[C@H](NC(=O)[C@@H](O)[C@H](N)Cc1ccccc1)C(=O)O` [Bestatin], the nuclei count turned out to be 94.4.

The molecule `Nc1nc(NCCc2ccc(O)cc2)nc2nc(-c3ccco3)nn12` displayed a nuclei count of 114.

In the case of `CCCOc1ccn2c(C(C)=O)cc(-c3ccccc3S(C)(=O)=O)c2c1`, the nuclei count is 96.4.

The molecule `Cc1cc(=O)n(C)c2cc(N3C(=O)CC[C@H](NS(=O)(=O)CC(C)C)[C@H]3c3ccc(Cl)cc3)ccc12` displayed a nuclei count of 104.

Take `COCCCN1CCC(NC(=O)c2cc(Cl)c(N)c3c2OCC3)CC1` [Prucalopride]: the nuclei count was found to be 103.

As for `O=c1[nH]nc(Sc2ncc([N+](=O)[O-])s2)n1-c1ccc2c(c1)OCCO2`, the nuclei count was found to be 6.42 ± 2.8.

Molecule `O=C1NCCN1c1ncc([N+](=O)[O-])s1` [Niridazole] showed a nuclei count of 90.4.

Molecule `O=c1nc2ccccc2c2n1CC(CN1CCN(c3ccccc3)CC1)N2` (stereo not drawn) came in with a nuclei count of 100.

For `COc1cc2c(cc1OC)CN(CCc1ccc(NC(=O)c3cc(OC)c(OC)cc3NC(=O)c3cnc4ccccc4c3)cc1)CC2` [Tariquidar], the nuclei count came to 96.8.

Molecule `CCCCC/C=C/C=C1/C(=O)C=C[C@@H]1C/C=C\CCCC(=O)O` [15-Deoxy-D12,14-prostaglandin J2] yielded a nuclei count of 85.6.

`O=C(Nc1ccccc1-c1cn2c(CN3CCNCC3)csc2n1)c1cnc2ccccc2n1` registered a nuclei count of 12.2.

On to `O=[N+]([O-])c1cccc2c(Br)[nH]nc12` [3-Bromo-7-nitroindazole], for which the nuclei count amounted to 102.

On to `CCC(=O)OCN1C(=O)C=CC1=O`, for which the nuclei count was determined as 109.

Turning to `CN(CCOc1ccc(-c2ccc3c(c2)OCO3)cc1C(C)(C)C)CC(=O)O`, the nuclei count worked out at 98.

In turn, `COC[C@H](NC(=O)c1cnc(C)s1)C(=O)N[C@@H](COC)C(=O)N[C@@H](Cc1ccccc1)C(=O)[C@@]1(C)CO1` [Oprozomib (ONX 0912)] displayed a nuclei count of 11.1.

Molecule `COC(=O)[C@H](Cc1ccccc1)NC(=O)[C@@H](N)CC(=O)O` [Aspartame] showed a nuclei count of 108.

The molecule `O=C(CCc1ccc(O)cc1)c1c(O)cc(O)cc1O[C@@H]1O[C@H](CO)[C@@H](O)[C@H](O)[C@H]1O` [Phlorizin (Phloridzin)] displayed a nuclei count of 82.5.

In turn, `Oc1cc2c(c(Cl)c1O)CCNCC2c1ccccc1` (stereo not drawn) showed a nuclei count of 91.2.

As for `O=C1CCc2c(ccc3ccccc23)O1` [Splitomicin], the nuclei count was 104 ± 5.1.

As to `CC(NC(=O)C(Cc1ccccc1)NC(=O)OCc1ccccc1)C(=O)CF` (stereo not drawn), the nuclei count is 95.

On to `CCCC[C@@H](C=O)NC(=O)[C@H](CC(C)C)NC(=O)OCc1ccccc1` [Calpeptin], for which the nuclei count came to 102 ± 1.9.

For `CC(C)C[C@@H](C=O)NC(=O)[C@H](CC(C)C)NC(=O)[C@H](CC(C)C)NC(=O)OCc1ccccc1`, the nuclei count was 10.9 and 7.59.

`CC1C(=O)OC2C(O)C34C5CC(C(C)(C)C)C36C(OC(=O)C6O)OC4(C(=O)O5)C12O` (stereo not drawn) [Ginkgolide B]: the nuclei count was determined as 95.

With `NCCCCCc1c[nH]cn1` [Impentamine dihydrobromide], the nuclei count is 90.5.

`CN(Cc1ccccc1)C(=O)[C@H](Cc1ccc2ccccc2c1)NC(=O)[C@@H]1CCCN1C(=O)Nc1ccccc1[N+](=O)[O-]` showed a nuclei count of 100.

`OC(c1cc(C(F)(F)F)nc2c(C(F)(F)F)cccc12)C1CCCCN1` (stereo not drawn) [Mefloquine hydrochloride] displayed a nuclei count of 10.7.

Molecule `Oc1ccc(OC2CCCCO2)cc1` (stereo not drawn) [Deoxyarbutin] showed a nuclei count of 91.1.

Turning to `COC(=O)[C@@H]1CC2=CC(=O)CC[C@]2(C)[C@@]23O[C@@H]2C[C@@]2(C)[C@@H](CC[C@@]24CCC(=O)O4)[C@H]13` [Eplerenone], the nuclei count was determined as 104 ± 3.6.

For the molecule `Cc1cc(Nc2ncc(Cl)c(Nc3ccccc3S(=O)(=O)C(C)C)n2)c(OC(C)C)cc1C1CCNCC1` [Ceritinib (LDK378)], the nuclei count came out at 14.7.

`CC(C)Oc1cc(Nc2nc(N[C@@H](C)c3ccc(F)cn3)ncc2Cl)n[nH]1` returned a nuclei count of 52.7.

For `Cc1cccc(C)c1NC(=O)C[N+](C)(C)C`, the nuclei count is 106.

`CCn1nnc2c(N3CCOCC3)nc(-c3ccc(NC(=O)Nc4ccc(C(=O)N5CCN(C)CC5)cc4)cc3)nc21` returned a nuclei count of 77.7.

Consider `CC(C)c1ccc(Cn2ccc3c4c(N)nc(NC5CC5)nc4ccc32)cc1`, for which the nuclei count came to 29.3.

In turn, `Cc1c(NC(=O)N2CCOCC2)ccc2c1c1ccccc1n2C(C)C` returned a nuclei count of 94.6.

In the case of `CC(C)C[C@H](NC(=O)CNC(=O)c1cc(Cl)ccc1Cl)B(O)O`, the nuclei count is 9.55.

Take `CC(C)C[C@H](NC(=O)CNC(=O)c1cc(Cl)ccc1Cl)B1OC(=O)C(CC(=O)O)(CC(=O)O)O1`: the nuclei count amounted to 11.6.

The molecule `CC(C)C[C@H](NC(=O)[C@H](CCC(=O)O)NC(=O)CNC(=O)c1ccc(/C=C/C(=O)O)cc1)C(N)=O` registered a nuclei count of 97.5.

For `N=C(N)c1ccc(N2CCN(C3CCN(CC(=O)O)CC3)CC2)cc1`, the nuclei count came to 104.

Take `CCCC(=O)[O-].[Na+]` [Sodium butyrate]: the nuclei count turned out to be 89.2.

Consider `CC1=C(/C=C/C(C)=C/C=C/C(C)=C/C(=O)O)C(C)(C)CCC1O` (stereo not drawn) [4-Hydroxyretinoic acid], for which the nuclei count was 101.

`NC(C(=O)O)c1ccc(C(=O)O)c(C(=O)O)c1` (racemic) displayed a nuclei count of 102.

For `COc1cccc(-c2cc(NCc3ccc4c(c3)OCO4)nc(N)n2)c1`, the nuclei count amounted to 19.1.

The molecule `COCC(=O)O[C@]1(CCN(C)CCCc2nc3ccccc3[nH]2)CCc2cc(F)ccc2[C@@H]1C(C)C` [Mibefradil dihydrochloride] returned a nuclei count of 81.7.

For `CC(C)[C@H]1c2ccc(F)cc2CC[C@@]1(CCN(C)CCCc1nc2ccccc2[nH]1)OC(=O)C1CC1` [NNC 55-0396 dihydrochloride], the nuclei count came to 10.5.
